“And” between values parts separate entries of the source, which are not always exact repeats. Equal entries are not always repeated. Inconclusive results are not listed. A call without a number means that no potency is given here. Some structures have more than one record in an assay (separate samples or runs), and their calls can disagree. The source made the active and inactive calls. The call rests on the fitted dose curve; in most records, active means well fitted cell-killing curve with a large enough effect in the repeat runs; inconclusive means weak or mixed curves, or effect the other way; inactive means flat fitted curve, though single readings scatter.
Potency means the concentration at half of the fitted maximal effect.

A short description of this assay: qHTS RealTime-Glo MT Cell Viability Assay in HepG2 cells - 40 hour (AID 1224870). Further: nearly all actives have a fitted effect of over 50% in size. The conditions noted are these: RealTime-Glo luminescence; series mostly up to 76.8 µM. From the text:
National Center for Advancing Translational Sciences [NCATS]
NIH Chemical Genomics Center [NCGC]
U.S. Environmental Protection Agency [EPA]
National Institutes of Environmental Health Sciences [NIEHS]
National Toxicology Program [NTP]
U.S. Food and Drug Administration [FDA]
Measure of cell viability is critical in the cell-base assay. Analysis of cell viability is necessary for the characterization of cell responses to cytotoxic drugs and environmental stress. A RealTime-Glo MT Cell Viability Assay to monitor cell viability in real time of continues cell culture during 40 hours of compound treatment was used to screen Tox21 10K library compounds in HepG2 cells. The RealTime-Glo MT Cell Viability Assay is a nonlytic, homogeneous, bioluminescent method to measure cell viability in real time using a simple, plate-based method. The assay involves adding NanoLuc luciferase and a cell-permeant prosubstrate to cells in culture. Viable cells reduce the proprietary prosubstrate to generate a substrate for NanoLuc luciferase. This substrate diffuses from cells into the surrounding culture medium, where it is rapidly used by the NanoLuc Enzyme to produce a luminescent signal. The signal correlates with the number of viable cells, making the assay well suited for cytotoxicity studies.
Tox21 Assay Protocol Summary:
The mixture of HepG2 cell suspension and reagents were dispensed at 600cells/6 ul/well in 1536-well tissue culture treated black solid bottom plates using a Multidrop dispenser. After the assay plates were incubated at a 37 C/5% CO2 incubator for 5 hours, 23 nL of compounds dissolved in DMSO, positive and negative controls was transferred to the assay plate by a pintool work station. The plates were incubated at 37 C for 40 hours. The luminescence intensity were measured at 0h, 8h, 16h, 24h, 32h and 40h time points using ViewLux plate reader during compound treatment.
(Quantitative high-throughput screening tests each substance at several concentrations.)
As to `S=C(NC1CCCCC1)NC1CCCCC1`, the Potency result was “inactive”. `O=C(O)c1ccccc1Nc1cccc(C(F)(F)F)c1`: the Potency result was “inactive”. Take `CC(C)OC=O`: the Potency entry is “inactive”.

Regarding `Oc1ccc(O)cc1`, the Potency entry was “inactive”. Take `O=Cc1ccccc1O`: the Potency result is “inactive”. The entry for `O=CCc1ccccc1` is “inactive”. With `Cc1ccc2c(n1)Oc1ccc(C(C)C(=O)OCC(=O)N(C)C)cc1C2` (stereo not given), the Potency entry was “inactive”. In the case of `CC(CCC(=O)O)(c1ccc(O)cc1)c1ccc(O)cc1`, the Potency result is “inactive”. For `NC=O`, the Potency entry was “inactive”. For `CC(=O)CC/C=C(\C)CCC=C(C)C`, the Potency entry was “inactive”. In the case of `COc1c(Cl)c(Cl)c(Cl)c(Cl)c1Cl`, the Potency entry was “inactive”. As to `OC(CCl)CCl`, the Potency entry was “inactive”. In the case of `CCCCc1oc2ccccc2c1C(=O)c1cc(I)c(OCCN(CC)CC)c(I)c1`, the Potency is 39.2 µM (active). As for `c1ccncc1`, the Potency entry is “inactive”. As for `CCCCC(CC)COC(=O)c1ccc(N(C)C)cc1` (stereo not given), the Potency result was “inactive”. As to `OC1CCCCCCCCCCC1`, the Potency result was “inactive”.

With `CN(C)C(=N)N=C(N)N`, the Potency result was “inactive”. In the case of `CC(=O)Oc1ccccc1C(=O)Nc1ncc([N+](=O)[O-])s1`, the Potency result is “inactive”. In the case of `CN(C)CCC=C1c2ccccc2CCc2ccccc21`, the Potency result is “inactive and 54.9 µM (active)”. On to `c1ccc2c(c1)Oc1ccccc1S2`, for which the Potency result was “inactive”. As to `c1cc(N(CC2CO2)CC2CO2)ccc1OCC1CO1` (stereo not given), the Potency entry was “inactive”. As for `CC(=O)O[C@]1(C(C)=O)CC[C@H]2[C@@H]3C=C(Cl)C4=CC(=O)[C@@H]5C[C@@H]5[C@]4(C)[C@H]3CC[C@@]21C`, the Potency result is “inactive”. Turning to `CC(C)OC(=O)C(C)(C)Oc1ccc(C(=O)c2ccc(Cl)cc2)cc1`, the Potency entry is “inactive”. On to `Cc1c(OCC(F)(F)F)ccnc1CS(=O)c1nc2ccccc2[nH]1` (stereo not given), for which the Potency entry was “inactive”. On to `Cc1c(C(N)=O)cc([N+](=O)[O-])cc1[N+](=O)[O-]`, for which the Potency entry is “inactive”. Take `Nc1ccc(S(=O)(=O)Nc2cnc3ccccc3n2)cc1`: the Potency entry was “inactive”. For the compound `C[C@]12CC[C@H]3[C@@H](CCC4=CC(=O)CC[C@@]43C)[C@@H]1CC[C@@H]2C(=O)CO`, the Potency entry was “inactive”. For the compound `COc1cccc2c1C(=O)c1c(O)c3c(c(O)c1C2=O)C[C@@](O)(C(=O)CO)C[C@@H]3O[C@H]1C[C@H](N)[C@H](O)[C@H](C)O1`, the Potency was 0.952 µM (active).

For the compound `CCC(C)c1ccccc1O` (stereo not given), the Potency result is “inactive”. Take `COC(=O)C1=C(C)NC(C)=C(C(=O)OCCN(C)Cc2ccccc2)C1c1cccc([N+](=O)[O-])c1` (stereo not given): the Potency is 43.4 µM (active).

As for `Cc1cc2nc3c(=O)[nH]c(=O)nc-3n(C[C@H](O)[C@H](O)[C@H](O)CO)c2cc1C`, the Potency result was “inactive”. The entry for `O=C(c1ccccc1)c1ccccc1O` is “inactive”.

In the case of `CCCCNS(=O)(=O)c1ccccc1`, the Potency entry was “inactive”.

`COc1cc([C@@H]2c3cc4c(cc3[C@H](O)[C@H]3COC(=O)[C@H]23)OCO4)cc(OC)c1OC`: the Potency result was “inactive”.

Take `CCC(C)OC(=O)c1ccc(O)cc1` (stereo not given): the Potency result was “inactive”. `CC(C)CC(C)(O)C#CC(C)(O)CC(C)C` (stereo not given): the Potency result is “inactive”. As to `O=C=Nc1ccc(Cc2ccc(N=C=O)cc2)cc1`, the Potency entry was “inactive”. For `O=C1c2cccc(O)c2C(=O)c2c(O)cccc21`, the Potency result is “inactive”. Then `CC1=CC2C3CC(C=C3C)C2C1` (stereo not given), with “inactive”. Regarding `CC(C)=CCC/C(C)=C\CO`, the Potency entry was “inactive”.

The record behind these values is PubChem BioAssay (Tox21).
